Out of some 68,000 compounds screened, about 25 (0.04%) showed an effect of 50% or more. The list comes from a sample in which strong results are over-represented; it also holds similar structures and randomly drawn compounds.
These compounds were tested against T1, Methionyl-tRNA synthetase, putative (Leishmania donovani (strain BPK282A1)) (UniProt E9BF75) (assay: Leishmania donovani Methionine tRNA synthetase (LdMetRS):v6. Primary screen assay).
T1 sequence (whole entry): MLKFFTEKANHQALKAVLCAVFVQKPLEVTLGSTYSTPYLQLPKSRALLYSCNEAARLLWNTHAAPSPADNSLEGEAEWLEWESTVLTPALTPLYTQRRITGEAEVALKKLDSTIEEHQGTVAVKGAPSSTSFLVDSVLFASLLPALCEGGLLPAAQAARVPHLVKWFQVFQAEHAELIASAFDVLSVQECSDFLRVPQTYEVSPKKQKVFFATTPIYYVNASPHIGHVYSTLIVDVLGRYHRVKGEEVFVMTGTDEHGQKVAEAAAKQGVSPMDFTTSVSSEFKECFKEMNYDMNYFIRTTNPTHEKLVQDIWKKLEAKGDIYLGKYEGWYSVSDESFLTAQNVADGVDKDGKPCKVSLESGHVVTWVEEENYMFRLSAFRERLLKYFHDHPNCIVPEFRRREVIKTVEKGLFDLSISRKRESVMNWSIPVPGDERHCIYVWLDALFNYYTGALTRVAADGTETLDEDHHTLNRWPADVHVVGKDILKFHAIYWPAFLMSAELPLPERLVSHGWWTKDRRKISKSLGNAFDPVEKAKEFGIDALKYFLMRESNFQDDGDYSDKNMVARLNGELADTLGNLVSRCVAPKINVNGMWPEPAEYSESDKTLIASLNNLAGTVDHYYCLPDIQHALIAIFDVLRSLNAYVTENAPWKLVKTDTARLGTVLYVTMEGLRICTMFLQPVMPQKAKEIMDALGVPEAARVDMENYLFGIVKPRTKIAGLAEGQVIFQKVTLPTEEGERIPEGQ
Assay type: functional
Parameters: conc 80 nM, time 150 minutes
Compound `O=S1(=O)C[C@@H]2[C@H](C1)N(Cc1cc(F)cc(F)c1)CCN2CCO` has an inhibition of 1.27%.
Work on `CN(C)CCN1CC[C@H]2[C@@H]1CCN2Cc1ccc2c(c1)OCO2` yielded an inhibition of 5.56%.
In the case of `CN(CC1CC1)c1ccc2ccc(C(=O)NCCc3ccccc3)cn12`, the inhibition is reported as 51%.
Compound `CCCSCC(=O)N1C[C@@H]2CC[C@H](C1)N(Cc1ccccn1)C2=O` has an inhibition of -1.42%.
Work on `CS(=O)(=O)N1C[C@@H]2COC[C@]2(C(=O)NCCc2cccs2)C1` yielded an inhibition of 3.36%.
For `O=C([C@@H]1C[C@H]2[C@H](CCN2Cc2nccs2)O1)N1CCOCC1`, the inhibition was 12.4%.
Work on `N#Cc1cccc(C(=O)N2CC[C@H]3[C@H]2CCN3CC2CCOCC2)c1` yielded an inhibition of 9.34%.
`CC(C)N1[C@H](CN2CCCC2)C[C@@H]2CN(Cc3cnn(C)c3)CC[C@@H]21` gave an inhibition of 12.3%.
In the case of `O=S(=O)(NCCSc1nccn1C1CC1)c1ccccc1`, the inhibition is reported as 67.7%.
`COCCNc1nc(-n2nc(C)cc2C)nc2sc3c(c12)CCCC3` gave an inhibition of 9.06%.
`CC(C)c1nc(N2CCC(N3CCSCC3)CC2)c2cnn(C)c2n1` showed an inhibition of 12.3%.
Work on `CSc1ncccc1C(=O)N1C[C@H]2CC[C@@H]1CN(C(=O)N(C)C)C2` yielded an inhibition of 16.9%.
Work on `CC1COc2ccccc2N1C(=O)c1cscn1` (stereo not drawn) yielded an inhibition of 12.4%.
`CC1=N[C@@]2(CC[C@@H]3CN(Cc4ccccc4C)C[C@@H]32)C(=O)N1CC1CC1` gave an inhibition of 6.09%.
With `CNC(=O)[C@@H]1[C@@H](c2ccccc2)CN2CCN(Cc3ccco3)C[C@H]12` the inhibition was 0.822%.
`CCc1c(C(=O)N2C[C@H]3CC[C@@H]2CN(c2cnccn2)C3)csc1C` gave an inhibition of 13.4%.
Compound `CN(C)C(=O)N1CCN(c2ccc3ccc(C(=O)NC4CC4)cn23)CC1` has an inhibition of 20.2%.
`CC(C)CN1Cc2nc(N3CCC(O)CC3)ncc2C1=O` was tested, and the inhibition was 7.08%.
Work on `CC1CCN(c2ccc(C(=O)N3CCCC3c3ccc[nH]3)cn2)CC1` (stereo not drawn) yielded an inhibition of 78.5%.
Compound `Cc1nc([C@@H]2C[C@@H]3CCN(C(=O)Cc4ccsc4)C[C@H]3O2)no1` has an inhibition of 8.15%.
Work on `CCC1=N[C@@]2(CC[C@@H]3CN(C(=O)NC(C)C)C[C@@H]32)C(=O)N1C` yielded an inhibition of 12.4%.
`CO[C@H]1CN(Cc2ccccc2F)[C@@H]2CCCO[C@H]12` showed an inhibition of 10.8%.
For `CC(C)CC(=O)N1CC[C@@H]2[C@H](CC1)N(Cc1cccnc1)CCS2(=O)=O`, the inhibition was 15.2%.
For `Cc1nc([C@H]2C[C@@H]3CCN(C(=O)c4ccnnc4)C[C@H]3O2)sc1C`, the inhibition was 17%.
With `CCc1[nH]c2c(CNc3cncc(C(=O)N(C)C)n3)cc(F)cc2c1C` the inhibition was 28.6%.
Compound `O=C(NCCc1ccccn1)[C@@]12CCO[C@@H]1CCN(c1ncccn1)C2` has an inhibition of 18.5%.
With `Cc1ccc(S(=O)(=O)N2C[C@H]3C[C@H](NC(=O)c4ccn(C)n4)[C@H]3C2)cc1` the inhibition was 11.3%.
`O=C(N1CCC(O)(C(F)(F)F)C1)C1(c2ccc(Cl)cc2)CC1` (stereo not drawn) gave an inhibition of 8.1%.
Compound `O=C(N[C@@H]1CN(Cc2cccs2)[C@@H]2CCCO[C@@H]21)c1cscn1` has an inhibition of 11.8%.
In the case of `CCn1cnnc1CCNC(=O)CCNC(=O)c1ccccc1F`, the inhibition is reported as 17.3%.
In the case of `Cc1ccc(N2CCO[C@H]3CN(C(=O)c4cccc(C)n4)C[C@H]32)nn1`, the inhibition is reported as 5.75%.
With `CCc1[nH]c2c(CNc3cncc(C(=O)OC)n3)cc(C)cc2c1C` the inhibition was 123%.
`CN(C)CCNC(=O)c1ccc2ccc(N(C)CC3CC3)n2c1` was tested, and the inhibition was 25.3%.
In the case of `O=C(NCC1CC1)[C@H]1CC[C@@H]2[C@@H](CCN2Cc2ccoc2)O1`, the inhibition is reported as 10.8%.
With `O=C(N1CCOCC(O)C1)C1(c2ccc(Cl)cc2)CCC1` (stereo not drawn) the inhibition was 123%.
`Cc1cccc(C(=O)N2C[C@H]3CC[C@@H]2CN(S(=O)(=O)N(C)C)C3)n1` was tested, and the inhibition was 19.9%.
Compound `O=S(=O)(CCSc1nccn1C1CC1)c1ccccc1` has an inhibition of -9.32%.
Work on `CCN1C(=O)[C@]2(CC[C@@H]3CN(S(=O)(=O)CC(C)C)C[C@@H]32)N=C1C` yielded an inhibition of 16.2%.
For `Cc1cccc(CN2CC[C@H]3CO[C@H](CNC(=O)N(C)C)[C@H]3C2)c1`, the inhibition was 3.76%.
`CS(=O)(=O)NC[C@]12COC[C@H]1CN(Cc1ccc3c(c1)OCO3)C2` gave an inhibition of 15.2%.
Compound `Cc1noc([C@@H]2C[C@H]3OCC[C@H]3N(Cc3sccc3C)C2)n1` has an inhibition of 10.5%.
For `CC(C)c1nnc(NCCS(C)(=O)=O)s1`, the inhibition was 1.24%.
`COCCN1C(=O)CC[C@]12CC[C@@H](NCc1nccs1)CC2` showed an inhibition of 7.27%.
`O=C(NCc1ccco1)[C@H]1CC[C@@H]2[C@@H](CCN2c2ncccn2)O1` was tested, and the inhibition was 3.27%.
`c1coc(CN2CCO[C@H]3[C@H](OCC4CC4)CC[C@@H]32)c1` was tested, and the inhibition was 13.7%.
Compound `N#Cc1ccccc1CN1C[C@H]2CC[C@@H]1CN(C(=O)c1cccnc1)C2` has an inhibition of 15.4%.
For `CC(=O)N1CC[C@@]2(C(=O)Nc3ccccc3)CCN(S(C)(=O)=O)CC[C@@H]12`, the inhibition was 8.93%.
`O=C(NCC1CCOCC1)[C@@H]1CC[C@@H]2[C@@H](CCN2Cc2ccncc2)O1` was tested, and the inhibition was 19.3%.
In the case of `Cc1ccoc1C(=O)N1CC[C@H]2C[C@H](c3nnc(C4CC4)o3)O[C@@H]2C1`, the inhibition is reported as 15.5%.
For `Cc1nc(C)n(CC2CCCN2Cc2nc3ccccc3nc2C)n1` (stereo not drawn), the inhibition was 13.3%.
`Cn1cc(CN2CC[C@H]3O[C@@H](C(=O)NC4CC4)CC[C@H]32)cn1` showed an inhibition of 3.76%.
For `O=C(c1cc(F)cc(Cl)c1)N1CCN(CCO)[C@@H]2CS(=O)(=O)C[C@@H]21`, the inhibition was 3.31%.
Compound `O=C1[C@H]2CN(S(=O)(=O)c3ccccc3)C[C@H]2CN1Cc1cccnc1` has an inhibition of 4.19%.
`CNC(=O)[C@@H]1C[C@H]2CN(C(=O)c3ccco3)C[C@H]2N1C(C)C` showed an inhibition of 14.5%.
`O=C(N1CCOCC1CO)C1(c2cccs2)CCCC1` (stereo not drawn) gave an inhibition of 8.7%.
With `Cc1nnc([C@H]2C[C@H]3CN(C(=O)Cc4ccc(F)cc4)CC[C@@H]3O2)o1` the inhibition was 18.5%.
In the case of `CNS(=O)(=O)c1ccc(CNC(=O)C2CCCO2)cc1` (stereo not drawn), the inhibition is reported as -0.269%.
`CC(C)c1nc(N2CCC(N3CCCCCC3)CC2)c2cnn(C)c2n1` was tested, and the inhibition was 56.4%.
Compound `O=C1NC(c2ccccc2)=N[C@@]12CC[C@@H]1CN(S(=O)(=O)C3CC3)C[C@@H]12` has an inhibition of 6.19%.
For `Cc1cc(C)n(C2=NC(NCCC(C)C)c3c(sc4c3CCCC4)N2)n1` (stereo not drawn), the inhibition was 16.4%.
Compound `NC(=O)N1CC[C@H]2CO[C@H](CNC(=O)c3ccnnc3)[C@H]2C1` has an inhibition of 15%.
`OCC1N(Cc2ccc(F)cc2)[C@H]2CC[C@]1(O)CC2` (stereo partly drawn) showed an inhibition of 12.3%.
Work on `N#Cc1ccccc1CN1C[C@@H]2CC[C@H](C1)N(CC1CCC1)C2=O` yielded an inhibition of 19.4%.
In the case of `Cc1oncc1C(=O)N1CC[C@H]2[C@@H]1CCC(=O)N2CC1CCOCC1`, the inhibition is reported as 13.7%.
`CNc1cc(-c2cccc(CN)c2)c2cc[nH]c2n1` gave an inhibition of 53%.
With `CN(C)C(=O)[C@@H]1CCO[C@@H]2CCN(CCOCc3ccccc3)C[C@H]21` the inhibition was 1.54%.
In the case of `CN(C)C(=O)NCc1cc2n(n1)CCN(C[C@H]1[C@@H]3CNC[C@@H]31)C2`, the inhibition is reported as 12%.
`CN(C)C(c1ccccn1)[C@H]1CC[C@H](CNC(=O)C2CC2)CC1` (stereo partly drawn) gave an inhibition of 16%.
Compound `CNC(=O)N1C[C@H]2C[C@H](C(=O)NCc3cccnc3)[C@@H](C1)O2` has an inhibition of 9.15%.
`c1ccc(CN2C[C@H]3CC[C@@H]2CN(Cc2nnc(C4CC4)o2)C3)cc1` gave an inhibition of 12.8%.
For `N#Cc1cccc(CN2C[C@H](OCC3CCOCC3)[C@H]3COC[C@H]32)c1`, the inhibition was 14.8%.
Compound `CNC(=O)CC1COCCN1C(=O)C1(c2ccc(Cl)cc2)CCC1` (stereo not drawn) has an inhibition of 7.45%.
Compound `Cc1ccnc(NCCNC(=O)CCNC(=O)c2ccccc2F)c1` has an inhibition of 34.8%.
`CS(=O)(=O)N1CC[C@H]2O[C@H](C(=O)NCCc3ccccn3)CC[C@H]21` gave an inhibition of 7.41%.
`CC(C)N1CCN(c2ccc3ccc(C(=O)NC4CCCC4)cn23)CC1` gave an inhibition of 30.2%.
Compound `COc1cc(CN2CCCC[C@]3(C)NC(=O)CC[C@H]23)ccc1F` has an inhibition of 14.2%.
In the case of `COC(=O)CCNC(=O)c1cccc(C(=O)N(C)c2ccccc2)c1`, the inhibition is reported as 31.7%.
For `CC1=N[C@@]2(CC[C@@H]3CN(CC4CC4)C[C@@H]32)C(=O)N1CC(C)C`, the inhibition was 14.9%.
For `CS(=O)(=O)NC[C@]12COC[C@H]1CN(CCc1ccccc1)C2`, the inhibition was 13.1%.
`Cc1cccc2nc(C(=O)N3CCCC[C@]4(C)NC(=O)CC[C@H]34)cn12` gave an inhibition of 13.5%.
Compound `c1ccc(CN2CC[C@@H]3O[C@@H](COCC4CCOCC4)CC[C@@H]32)nc1` has an inhibition of 10.1%.
`O=C(NC1CC1)[C@H]1CC[C@@H]2[C@@H](CCN2Cc2ccsc2)O1` was tested, and the inhibition was 6.67%.
For `Cc1ccc(CN2CC[C@H]3CO[C@H](CN(C)C)[C@H]3C2)o1`, the inhibition was 15.1%.
With `Cc1oc(C(C)C)cc1C(=O)N1C[C@H]2CC[C@@H]1CN(c1ncccn1)C2` the inhibition was 7.9%.
With `COc1cc(N2CC[C@@H]3O[C@@H](C(=O)NCCN(C)C)C[C@@H]32)ncn1` the inhibition was 4.66%.
Work on `Cc1nc(COC[C@@H]2CC[C@H]3[C@H](CCN3S(C)(=O)=O)O2)cs1` yielded an inhibition of 15.2%.
In the case of `CNc1cc(-c2ccccc2CN)c2cc[nH]c2n1`, the inhibition is reported as 23.4%.
With `O=C1CC[C@H]2CN(c3ncccc3F)CC[C@H]2N1CCc1ccccc1` the inhibition was -0.347%.

Reference: ChEMBL document CHEMBL3988442, “University of Dundee, Small-Polar-MMV Screening Library” (2021)
